# About 83,000 compounds went through this panel and 20% of them were active in at least one assay; those are over-represented in the sample as a whole.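 Single-concentration screen, 48 h exposure, 96-well plates. Endpoint: percent growth. Below 10 = active.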 Activity calls are given as the source filed them.
# Test system: SK-MEL-2 melanoma
# Assay: NCI-60 one-dose screen, 48 h (100 = growth as untreated, 0 = no growth, -100 = all killed)
# Details: 10 µM unless noted
row,Structure (SMILES),growth
1,NC(=O)CSSCC(N)=O,107% (inactive)
2,C=C(C)[C@@H]1CC[C@]2(C(=O)N3CCN(C)CC3)CC[C@]3(C)[C@H](CC[C@@H]4[C@@]5(C)CC[C@H](O)C(C)(C)[C@@H]5CC[C@]43C)[C@@H]12,61.8% (inactive)
3,O=C1Nc2cc(Cl)ccc2/C1=C\c1c(-c2ccc(F)cc2)nc2ccccn12,23.7% (inactive)
4,CCc1ccc(-c2cn3ccnc3c(-c3ccc4ncn(Cc5ccccc5)c4c3)n2)cc1,85.2% (inactive)
5,CCOC(=O)c1cc(C(=O)c2ccc(OC)c(OC)c2)n2ccc(/C=C/c3cc[n+](CC(=O)c4ccc(OC)c(OC)c4)cc3)cc12,112% (inactive)
6,COc1cc(/C=C\c2cc(OC)c(OC)c(OC)c2)cc(NC(=O)/C=C/c2cc(OC)c(OC)c(OC)c2)c1OC,47% (inactive)
7,CN1C(N2CCN(S(=O)(=O)c3ccccc3)CC2)=NS(=O)(=O)c2ccccc21,56.7% (inactive)
8,O=C1Nc2ccccc2/C1=C\c1c(-c2ccc(F)cc2)nc2ccccn12,75.5% (inactive)
9,OCc1cnc2ccccc2c1NC1CCCCCC1,100% (inactive)
10,Oc1c(Cl)cc(Cl)c(Cl)c1CNCCNCc1c(O)c(Cl)cc(Cl)c1Cl,18.3% (inactive)
11,CN1[C@@H]2CC[C@H]1/C(=C\c1ccccc1)C(=O)/C2=C/c1ccccc1,60.7% (inactive)
12,O=C1c2c(c3c4cccc(F)c4[nH]c3c3ccc4ccccc4c23)C(=O)N1O,51.5% (inactive)
13,CN(C)CCC(=O)c1ccc([N+](=O)[O-])cc1,109% (inactive)
14,Cc1ccc(-c2nc3ccccn3c2/C=C2/C(=O)Nc3cc(Cl)ccc32)cc1,87.7% (inactive)
15,CC(=O)[C@@H]1CC[C@]2(C(N)=O)CC[C@]3(C)[C@H](CC[C@@H]4[C@@]5(C)CCCNC(C)(C)[C@@H]5CC[C@]43C)[C@@H]12,86.2% (inactive)
16,CC(C)N1C(=O)S/C(=C2/SC(=O)N(C(C)C)C2=O)C1=O,98.7% (inactive)
17,NS(=O)(=O)c1ccc(CCN2C(=O)C3C(C2=O)C2(Cl)C(Cl)=C(Cl)C3(Cl)C2(Cl)Cl)cc1 (stereo not given),99% (inactive)
18,Nc1c(S(=O)(=O)O)cc2c3c(cccc13)C(=O)OC2=O,51% (inactive)

row,Structure (SMILES),growth
1,O=C(CCN1CCCC1)c1ccc([N+](=O)[O-])cc1,111% (inactive)
2,O=C1Nc2ccc(F)cc2/C1=C\c1c(-c2ccccc2)nc2ccccn12,63.7% (inactive)
3,O=Cc1ccc(-c2cn3ccnc3c(-c3ccc4ncn(Cc5ccccc5)c4c3)n2)cc1,72.2% (inactive)
4,N#C/C(=C\c1ccc(C(F)(F)F)cc1)c1cc2ccccc2[nH]1,96.1% (inactive)
5,O=C1c2cccc3c(-c4ccc5c(c4)ncn5C4CCCCC4)ccc(c23)C(=O)N1c1nc2ccccc2s1,81.4% (inactive)
6,Cc1cccc(-c2cn3ccnc3c(-c3ccc4ncn(Cc5ccccc5)c4c3)n2)c1,93.7% (inactive)
7,CCOC(=O)C1=C(CCl)NC(=O)NC1c1ccc2c(c1)OCO2 (stereo not given),69.5% (inactive)
8,CCCN1[C@@H]2CC[C@H]1/C(=C\c1ccc(OC)c(OC)c1)C(=O)/C2=C/c1ccc(OC)c(OC)c1,53.6% (inactive)
9,COc1ccc(C(=O)C2C(C#N)C(C#N)C3c4ccccc4C=CN23)cc1 (stereo not given),88.5% (inactive)
10,O=C(C[n+]1cccc2ccccc21)c1ccc(O)c(O)c1,90.8% (inactive)
11,COc1ccc(C(=O)c2nc3ccccc3n2CC(=O)c2ccc(F)cc2)cc1,72.4% (inactive)
12,CC(=O)[C@@H]1CC[C@]2(CO)CC[C@]3(C)[C@H](CC[C@@H]4[C@@]5(C)CCCNC(C)(C)[C@@H]5CC[C@]43C)[C@@H]12,105% (inactive)
13,NS(=O)(=O)c1ccc(CCN2C(=O)C=CC2=O)cc1,98.2% (inactive)
14,Nc1ccccc1NC(=O)c1ccc(-n2nc(-c3ccccc3)c3ccccc32)cc1,94.3% (inactive)
15,N#CC1C(C#N)C2c3ccccc3C=CN2C1C(=O)c1ccc(Br)cc1 (stereo not given),98.3% (inactive)
16,O=C(CNCCN1CCOCC1)N1c2cccc3cccc(c23)N(C(=O)CNCCN2CCOCC2)C1c1cn(-c2ccccc2)nc1-c1cccc([N+](=O)[O-])c1,96.5% (inactive)
17,C=C(C)[C@@H]1CC[C@]2(C(=O)N[C@H](CO)Cc3ccccc3)CC[C@]3(C)[C@H](CC[C@@H]4[C@@]5(C)CCCNC(C)(C)[C@@H]5CC[C@]43C)[C@@H]12,-92.5% (active)

# — PubChem BioAssay (NCI)
